SMILES strings stand for the structures. Compounds without any hit were thinned out: in the full panel of roughly 83,000, 20% have a hit.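 Growth was measured after 48 h exposure to one concentration of compound in 96-well plates. Values under 10 count as active.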 Calls of active or inactive are those of the source.

For the test, the system named is NCI-H23 lung. The test can be described thus: NCI-60 one-dose screen, 48 h (100 = growth as untreated, 0 = no growth, -100 = all killed). The conditions noted are these: 10 µM unless noted. The protocol: Growth inhibition of the NCI-H23 human Non-Small Cell Lung tumor cell line is measured as a screen for anti-cancer activity. Cells are grown in 96 well plates and exposed to the test compound for 48 hours. Compounds are tested at a single concentration, which is 10^-5 M for most compounds. The reported endpoint is percent growth (GI% or GIPRCNT), where numbers from 0 - 100% represent growth inhibition, and numbers from -100% - 0 represent cell death. For example, a value of 40 represents 60% growth inhibition. A value of 0 means no net growth occurred over the course of the experiment. A value of -40 indicates 40% of cells at the beginning of the experiment died by the end of the experiment. A value of -100 means all cells are dead at the end of the experiment.
NCI-60 Human Tumor Cell Lines Screen was performed using the standard one-dose NCI protocol, which is described in more detail at https://dtp.cancer.gov/discovery_development/nci-60/default.htm.
Compounds with GIPRCNT values below 10 were considered active. Activity score was based on GIPRCNT using the following formula: […]
Score is 0 for GIPRCNT values of 100 or above, 50 for GIPRCNT values of 0, and 100 for GIPRCNT values of -100.
As to `COc1cc(C(C)c2ccc3c(ccn3C)c2)cc(OC)c1OC` (stereo not given), the growth is 29.3% (inactive). The same measure for `COC(=O)CCc1n(Cc2ccc3ccccc3c2)c2ccccc2[n+]1Cc1ccc2ccccc2c1`: -7.39% (active); for `C=C(C)[C@@H]1CC[C@]2(C(N)=O)CC[C@]3(C)[C@H](CC[C@@H]4[C@@]5(C)CCCNC(C)(C)[C@@H]5CC[C@]43C)[C@@H]12`: 76.4% (inactive); for `C=C(C)[C@@H]1CC[C@]2(C(=O)O)CC[C@]3(C)[C@H](CC[C@@H]4[C@@]5(C)C[C@@H](CC#Cc6ccc(Cl)cc6)C(=O)C(C)(C)[C@@H]5CC[C@]43C)[C@@H]12`: 28.5% (inactive). The same measure for `COc1ccc2c(c1)Oc1nc(N)c(C#N)c(N)c1C2Sc1ccc(SC)cc1` (stereo not given): 44.1% (inactive); for `C[C@H]1[C@H](C)CC[C@]2(C(=O)OCCCC[P+](c3ccccc3)(c3ccccc3)c3ccccc3)CC[C@]3(C)C(=CC[C@@H]4[C@@]5(C)CC[C@H](OC(=O)C(Cl)Cl)C(C)(C)[C@@H]5CC[C@]43C)[C@H]12`: -48.3% (active). In the case of `O=CN1N=C(c2ccc3c(c2)OCO3)CC1c1cccc(Nc2ccnc3cc(C(F)(F)F)ccc23)c1` (stereo not given), the growth was 68.9% (inactive). The figure for `C#CCN1C(=O)c2ccccc2N(CC#C)C12CCN(Cc1cn(CC(=O)Nc3ccccc3C(N)=O)nn1)CC2` is 78.4% (inactive).

For the molecule `CCCCn1c(=O)c(/C=C/C(=O)/C=C/c2ccc(O)c(OC)c2)cc2ccc(Cl)cc21`, the growth was 27.7% (inactive). The same measure for `CCOc1ccc(C2N(c3cc(OC)c(OC)c(OC)c3)C(=O)C2(F)F)cc1` (stereo not given): 33.6% (inactive); for `c1ccc(Sc2ncccn2)nc1`: 93% (inactive).

Take `O=S(=O)(Nc1nccs1)c1ccc(Nc2nc(-c3ccncc3)cs2)cc1`: the growth is 108% (inactive).

For `COc1ccc2[nH]c3nc4cnccc4cc3c2c1`, the growth was 95.2% (inactive).

Turning to `O=S(=O)(O)c1ccc(N=NSc2ccc3ccccc3c2)cc1`, the growth is 93.4% (inactive). The same measure for `COc1cc2c(Nc3ccc(NC(=O)Nc4ccc(Cl)c(C(F)(F)F)c4)c(Cl)c3)ncnc2cc1OCCCN1CCN(C)CC1`: 17.2% (inactive).

Regarding `Nc1c(C(=O)Nc2ccccn2)sc2nc3c(cc12)CCCCCC3`, the growth was 41% (inactive). The figure for `O=C1NN(c2ccccc2)C(c2ccc3c(c2)OCO3)N2CCC[C@@H]12` (stereo not given in full) is 88.2% (inactive). Regarding `Sc1cccc2cccnc12`, the growth was 55.4% (inactive).

`COc1ccc(/C=C(/C(=O)N2CCN(Cc3ccccc3)CC2)c2cc(OC)c(OC)c(OC)c2)cc1O`: the growth is 81% (inactive).

As to `COc1ccc(C(=S)c2cc(OC)c(OC)c(OC)c2)cc1OC(=O)CCl`, the growth was 31.4% (inactive). The same measure for `COc1ccccc1Nc1nnc(-c2ccc(Cl)cc2)o1`: 63.9% (inactive); for `CO[C@@]12C=C[C@@]34CCC(=O)N3c3ccccc3[C@@H](O1)C4C2`: 99.9% (inactive); for `COc1ccc(C2N(c3cc(OC)c(OC)c(OC)c3)C(=O)C2(F)F)cc1F` (stereo not given): 37.9% (inactive). Regarding `N#Cc1ccc(N2Cc3cc(Cl)ccc3OC3=C2C(=O)N(Cc2ccc(F)cc2)C3=O)cc1`, the growth was 3.56% (active).

Turning to `CCSc1ccc(C2C(Br)C(=O)N2c2cc(OC)c(OC)c(OC)c2)cc1` (stereo not given), the growth was 25.2% (inactive). The figure for `C=C(C)[C@@H]1CC[C@]2(C(=O)N3CCN(C)CC3)CC[C@]3(C)[C@H](CC[C@@H]4[C@@]5(C)C/C(=C/c6ccco6)C(=O)C(C)(C)[C@@H]5CC[C@]43C)[C@@H]12` is 79.9% (inactive). With `FC(F)(F)c1ccc2c(Nc3cccc(C4CC(c5ccccc5)=NN4c4ccc(Cl)cc4)c3)ccnc2c1` (stereo not given), the growth is 61% (inactive).

Turning to `C=C1C(=O)O[C@H]2[C@H]1CC/C(COC(=O)NCc1nc3ccccc3[nH]1)=C\CC[C@@]1(C)O[C@@H]21`, the growth was 87.2% (inactive). With `O=C(O)c1ccc(-n2cc(/C=N/Nc3ccc(Cl)cc3Cl)c(-c3ccccc3)n2)cc1`, the growth was 84.5% (inactive). The figure for `CC(C)(C)CC(C)(C)Cc1ccc(OCCOCC[N+](C)(C)Cc2ccccc2)cc1` is 20.7% (inactive); for `Cc1cccc(C)c1NC(=O)CN(CC(C)C)CC(O)COc1ccccc1` (stereo not given) it is 86% (inactive). With `COc1cc(C2=NN(C=O)C(c3cccc(Nc4ccnc5cc(C(F)(F)F)ccc45)c3)C2)cc(OC)c1OC` (stereo not given), the growth is 59.9% (inactive).

In the case of `COc1ccc2nc(-c3ccc(Cl)cc3)cc(C(=O)N3N=C(c4ccc(N)cc4)CC3c3ccccc3)c2c1` (stereo not given), the growth was 62% (inactive). The figure for `C=C(C)[C@@H]1CC[C@]2(C(=O)OCCOCCOCC[P+](c3ccccc3)(c3ccccc3)c3ccccc3)CC[C@]3(C)[C@H](CC[C@@H]4[C@@]5(C)CC[C@H](C)C(C)(C)[C@@H]5CC[C@]43C)[C@@H]12` is -80% (active); for `NS(=O)(=O)c1ccc(-n2nc(-c3ccccc3)ccc2=O)cc1` it is 101% (inactive); for `CC1=C/C(=N\N=C2/C=C(C)CC(C)(C)C2)CC(C)(C)C1` it is 102% (inactive).

In the case of `CCOC(=O)c1c(C)nc2c(c1N)/C(=C/c1cccs1)C(=O)N2c1ccc(OC)cc1`, the growth is 43.9% (inactive). The figure for `CCc1c(C(=O)N[C@@H](C(=O)OCc2ccccc2)C(C)O)[nH]c2ccc(Cl)cc12` (stereo not given in full) is 80.1% (inactive); for `C=C1C(=O)O[C@H]2[C@H]1CC/C(COC(=O)N1CCC[C@H]1C(=O)Nc1ccc(OC)c(C(N)=O)c1O)=C\CC[C@@]1(C)O[C@@H]21` it is 79.5% (inactive).

For `S=C(Nc1ccc(Cl)cc1)c1ccccn1`, the growth is 83% (inactive).
